Calls of active or inactive are those of the source. Unless noted, how the calls were made is not given here.
Experiments:
[1] = A549 cell viability effects, profiling panel, calcein-AM fluorescence, 48 h, basal (AID 1162); settings: higher = more signal; further: test concentration not given here
[2] = adipocyte viability effects, profiling panel, cell-based, 3T3-L1 adipocytes, calcein-AM fluorescence, 48 h, basal (AID 1163); settings: 3T3-L1 adipocytes viability, higher = more signal; further: test concentration not given here
[3] = HepG2 cell viability effects, profiling panel, calcein-AM fluorescence, 48 h, basal (AID 1164); settings: higher = more signal; further: test concentration not given here
[4] = MM1S cell viability effects, profiling panel, calcein-AM fluorescence, 48 h, basal (AID 1165); settings: higher = more signal;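 further: viability of MM1S multiple myeloma cells under basal unstimulated conditions; test concentration not given here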
[5] = basal RPMI8226 viability, no added stimulus, profiling panel, cell-based, calcein-AM fluorescence, 48 h, PK04 Diversity Set (AID 1166); settings: RPMI8226 myeloma viability, higher = more signal;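 further: cells grown under basal conditions without added stimulus; test concentration not given here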
[6] = basal HepG2 mitochondrial membrane potential changes, profiling panel, cell-based, JC-1 fluorescence, 24 h, 100 nL compound (AID 1167); settings: higher = more signal; further: test concentration not given here
[7] = basal 3T3-L1 adipocyte mitochondrial potential changes, profiling panel, cell-based, JC-1 fluorescence, 3T3-L1 adipocytes, 24 h, 100 nL compound (AID 1168); settings: JC-1 mitochondrial fluorescence, higher = more signal, called active from +8 up or from −8 down; further: test concentration not given here
[8] = basal RPMI8226 mitochondrial membrane potential changes, profiling panel, cell-based, JC-1 fluorescence, 24 h, 100 nL compound (AID 1169); settings: RPMI8226 myeloma, JC-1 mitochondrial potential fluorescence, higher = more signal; further: test concentration not given here
[9] = basal MM1S mitochondrial membrane potential changes, profiling panel, cell-based, JC-1 fluorescence, 24 h, 100 nL compound (AID 1170); settings: higher = more signal; further: test concentration not given here
[10] = A549 lung cancer cell viability effects, profiling panel, resazurin fluorescence, 24 h, PK04 Diversity Set (AID 1171); settings: higher = more signal, called active from +8 up or from −8 down; further: test concentration not given here
[11] = HepG2 liver cancer cell viability effects, profiling panel, resazurin fluorescence, 24 h, PK04 Diversity Set (AID 1172); settings: higher = more signal; further: test concentration not given here
[12] = basal S. cerevisiae growth modulation, no modifier, primary screen, OD600, strain BY4716, 24 h, basal condition (AID 1173); settings: OD600, 24 h, higher = more signal, called active from +8 up or from −8 down
[13] = MM1S myeloma cell viability, profiling panel, resazurin fluorescence, basal, 24 h, PK04 Diversity Set (AID 1174); settings: higher = more signal, called active from +8 up or from −8 down;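 further: MM1S multiple myeloma cell line; test concentration not given here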
[14] = molecular target: Dihydroorotate dehydrogenase (quinone), mitochondrial (Plasmodium falciparum (isolate 3D7)) (UniProt Q08210); assay: PfDHODH enzyme inhibitors, primary screen, biochemical, C-terminal His tag, absorbance 600 nm (AID 1175); settings: DCIP absorbance 600 nm, higher = more signal, called active from +8 up or from −8 down;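 further: recombinant parasite enzyme with a five histidine tag at its C terminus; test concentration not given here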
Chain of Dihydroorotate dehydrogenase (quinone), mitochondrial (Plasmodium falciparum (isolate 3D7)) (Q08210 whole entry, looked up): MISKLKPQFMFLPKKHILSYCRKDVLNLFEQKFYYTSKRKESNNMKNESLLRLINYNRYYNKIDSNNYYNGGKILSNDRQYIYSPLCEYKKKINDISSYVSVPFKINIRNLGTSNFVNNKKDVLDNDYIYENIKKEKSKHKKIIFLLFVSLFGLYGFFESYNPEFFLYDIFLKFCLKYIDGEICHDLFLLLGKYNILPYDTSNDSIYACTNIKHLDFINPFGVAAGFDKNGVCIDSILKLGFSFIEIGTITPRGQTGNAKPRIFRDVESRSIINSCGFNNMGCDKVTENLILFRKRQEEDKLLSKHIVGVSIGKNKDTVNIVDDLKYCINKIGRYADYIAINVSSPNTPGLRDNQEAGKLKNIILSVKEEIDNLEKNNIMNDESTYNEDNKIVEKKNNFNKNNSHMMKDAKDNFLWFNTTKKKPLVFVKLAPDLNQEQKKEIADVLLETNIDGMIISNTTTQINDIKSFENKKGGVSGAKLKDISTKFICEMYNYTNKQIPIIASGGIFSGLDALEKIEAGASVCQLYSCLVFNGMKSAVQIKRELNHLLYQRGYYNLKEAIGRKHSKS

[15] = P. aeruginosa biofilm formation inhibitors, primary screen, strain PAO1, LB-PBS medium, absorbance 600 nm (AID 1176); further: test concentration not given here; settings: P. aeruginosa PAO1 growth/biofilm, A600, 12 h; higher = more signal
[16] = S. cerevisiae RM11-1a growth modifiers, primary screen, strain RM11-1a, OD600, basal, 24 h (AID 1177); settings: OD600, 24 h, higher = more signal, called active from +8 up or from −8 down;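 further: cultures grown under basal conditions with no added stressor; test concentration not given here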
[17] = E. coli acrAB mutant growth effects, primary screen, E. coli filamentation inducers, strain DRC39, OD650, 24 h (AID 1178); settings: higher = more signal, called active from +8 up or from −8 down;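 further: growth measured as culture turbidity by optical density at 650 nm; test concentration not given here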
[18] = E. coli acrAB mutant growth effects, primary screen, E. coli filamentation inducers, strain DRC39, OD650, 48 h (AID 1179);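 further: screen aims at cell division blockers that make cells filament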; settings: E. coli DRC39 delta-acrAB growth, higher = more signal, called active from +8 up or from −8 down
[19] = RPMI8226 myeloma cell viability, profiling panel, resazurin fluorescence, basal, 24 h, PK04 Diversity Set (AID 1180); settings: higher = more signal;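 further: RPMI8826 multiple myeloma cell line at 5000 cells per well; test concentration not given here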
[20] = molecular target: E3 ubiquitin-protein ligase XIAP (Homo sapiens) (UniProt P98170); assay: XIAP binders, primary screen, biophysical, small-molecule microarray, fluorescence 635 nm (AID 1181); settings: small-molecule microarray binding, higher = more signal;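 further: score merges 667 nm emission and signal to noise over triplicate slides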
Chain of E3 ubiquitin-protein ligase XIAP (Homo sapiens) (P98170 whole entry, looked up): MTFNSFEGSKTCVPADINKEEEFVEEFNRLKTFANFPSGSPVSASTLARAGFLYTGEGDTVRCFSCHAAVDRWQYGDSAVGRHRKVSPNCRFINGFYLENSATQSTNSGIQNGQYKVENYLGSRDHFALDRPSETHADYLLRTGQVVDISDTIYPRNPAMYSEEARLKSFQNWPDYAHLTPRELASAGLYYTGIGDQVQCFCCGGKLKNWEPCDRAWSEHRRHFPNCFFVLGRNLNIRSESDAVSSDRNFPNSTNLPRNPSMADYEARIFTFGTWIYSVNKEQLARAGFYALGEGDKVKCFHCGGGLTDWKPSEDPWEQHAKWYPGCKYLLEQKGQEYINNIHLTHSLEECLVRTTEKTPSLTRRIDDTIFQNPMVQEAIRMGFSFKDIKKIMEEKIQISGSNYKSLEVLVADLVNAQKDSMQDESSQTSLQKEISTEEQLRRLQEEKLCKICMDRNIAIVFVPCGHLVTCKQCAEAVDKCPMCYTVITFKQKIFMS

| Structure (SMILES) | z-score [1] | z-score [2] | z-score [3] | z-score [4] | z-score [5] | z-score [6] | z-score [7] | z-score [8] | z-score [9] | z-score [10] | z-score [11] | z-score [12] | z-score [13] | composite z-score [14] | z-score [15] | z-score [16] | z-score [17] | z-score [18] | z-score [19] | composite z-score [20] |
| --- | --- | --- | --- | --- | --- | --- | --- | --- | --- | --- | --- | --- | --- | --- | --- | --- | --- | --- | --- | --- |
| COc1cc(NN2C(C(O)c3ccccc3)C=CC3C(=O)N(C)C(=O)C32)cc(OC)c1OC (stereo not given) | -0.209 | 0.68 | -0.131 | -1.34 | -0.589 | -0.944 | 0.215 (inactive) | -0.413 | -1.54 | -1.52 (inactive) | -2.2 | 0.758 (inactive) | -1.23 (inactive) | -2.04 (inactive) | 0.574 (inactive) | -0.0472 (inactive) | -0.466 (inactive) | -0.882 (inactive) | -1.32 | 0.0024 |
| NCCCCCNC(=O)[C@H]1C[C@H]2C(=O)N[C@@H](Cc3ccccc3)C(=O)N2[C@H]1c1ccc(O)cc1 | 0.422 | 0.774 | -0.642 | 0.309 | 0.141 | -0.746 | -0.595 (inactive) | -0.135 | -0.378 | 0.107 (inactive) | -0.255 | -0.53 (inactive) | -0.115 (inactive) | 1.21 (inactive) | 0.351 (inactive) | -0.334 (inactive) | 0.442 (inactive) | 0.69 (inactive) | -0.518 | 0.157 |
| O=C1N(CCS(=O)(=O)c2ccccc2)Cc2ccccc2[C@@H]2OC(c3ccc(OCCCO)cc3)=N[C@]12CCS(=O)(=O)c1ccccc1 | 1.35 | 0.859 | 0.345 | -0.635 | -1 | -1.65 | 1.72 (inactive) | -0.933 | -1.01 | 0.409 (inactive) | 0.638 | 1.6 (inactive) | 0.298 (inactive) | 0.324 (inactive) | 1.71 (inactive) | 2.85 (inactive) | 0.958 (inactive) | 0.31 (inactive) | -0.458 | -0.0062 |
| CO[C@H]1O[C@H](CO)[C@@H](OC(=O)c2ccc(Br)cc2)[C@@H]2OC(=O)[C@H](Cc3ccccc3)C/C=C/C[C@@H](Cc3ccccc3)C(=O)O[C@@H]12 | 1.77 | 0.863 | 0.857 | -0.389 | 0.0226 | -0.0867 | -1.37 (inactive) | 0.796 | -0.823 | -1 (inactive) | 0.722 | -2.04 (inactive) | -1.33 (inactive) | -0.854 (inactive) | -0.124 (inactive) | -1.42 (inactive) | 1.74 (inactive) | 2.16 (inactive) | 0.425 | 0.154 |
| Cc1ccc(S[C@]2(C(=O)NC(C)C)CC(=O)N(Cc3ccccc3Cl)[C@@H]2c2ccc(CO)cc2)cc1 | 0.175 | 0.35 | -0.12 | -0.387 | -2.06 | -0.142 | -0.397 (inactive) | -0.0618 | 0.551 | 0.232 (inactive) | -0.167 | -0.624 (inactive) | -0.514 (inactive) | -0.674 (inactive) | 1.52 (inactive) | 0.343 (inactive) | -0.332 (inactive) | -0.963 (inactive) | 0.351 | -0.0072 |
| C=CCC(OC(C)=O)[C@@H]1[C@@H](N(Cc2ccc(-c3ccccc3)cc2)C(=O)Cc2ccc(F)cc2)c2cc(OCCCO)ccc2N1C(=O)Cc1ccc2ccccc2c1 (stereo not given in full) | 0.234 | -0.246 | 0.646 | -0.177 | 0.0473 | 2.19 | -0.321 (inactive) | -0.909 | 0.89 | 1.05 (inactive) | 0.487 | -0.0838 (inactive) | 0.821 (inactive) | 0.252 (inactive) | 0.113 (inactive) | -0.177 (inactive) | 0.531 (inactive) | 0.575 (inactive) | 0.486 | -0.455 |
| O=C1O[C@H](c2ccccc2)[C@H](c2ccccc2)N2[C@H]1[C@@H](C(=O)N1CCCCCCC1)[C@]1(C(=O)Nc3ccc(C#CC4(O)CCCCCC4)cc31)[C@H]2c1ccccc1OCCO | -0.222 | -0.107 | 0.703 | -0.0437 | -0.908 | -0.175 | 0.64 (inactive) | -0.74 | -1.26 | -0.152 (inactive) | 1.72 | 0.893 (inactive) | -0.382 (inactive) | 0.195 (inactive) | 0.682 (inactive) | 2.45 (inactive) | 0.138 (inactive) | -1.14 (inactive) | -0.443 | 2.12 |
| COCCOC(=O)N1C(=O)[C@@]2(c3cc(C#Cc4ccc(OC)cc4)ccc31)[C@H](C(=O)NC[C@H](O)c1ccccc1)[C@H]1C(=O)O[C@H](c3ccccc3)[C@H](c3ccccc3)N1[C@@H]2c1ccc(OCCO)cc1 | -0.953 | 0.55 | -1.1 | -0.915 | -1.47 | -1.97 | 2.35 (inactive) | -0.66 | -1.78 | 1.32 (inactive) | 1.21 | 1.95 (inactive) | 0.0406 (inactive) | 1.86 (inactive) | 1.93 (inactive) | 2.67 (inactive) | 0.14 (inactive) | -0.35 (inactive) | -0.285 | -0.0883 |
| COc1cc2c(cc1O)C(c1ccc(CN3CCCC3)cc1)N(C)CC2 (stereo not given) | 0.105 | -0.582 | 0.339 | 0.752 | 0.0578 | 0.224 | 0.585 (inactive) | 0.224 | -0.699 | -1.18 (inactive) | -0.392 | 0.447 (inactive) | -1.36 (inactive) | -0.65 (inactive) | -0.255 (inactive) | 0.697 (inactive) | 0.0615 (inactive) | 0.382 (inactive) | -0.891 | 0.415 |
